Consider 37 molecules from PubChem BioAssay (NCI).

Compounds without any hit were thinned out: in the full panel of roughly 83,000, 20% have a hit.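 Note: values are percent growth. 100 is the growth of untreated cells, values between 100 and 0 indicate rising inhibition; between -100 and 0 indicates cell death.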 Activity calls are given as the source filed them. How the source made its calls: active means growth percent below 10; inactive means the rest.

The assay deals with HCC-2998 colon. The experiment in a line: NCI-60 one-dose screen, 48 h (100 = growth as untreated, 0 = no growth, -100 = all killed). The note with it: 10 µM.
With `Nc1ccc(-c2cccs2)cc1NC(=O)c1ccc(CCCC(=O)Nc2ccc(C3CC3N)cc2)cc1` (configuration not stated), the growth is 99.7% (inactive).
Take `CCCc1cn(CC(=O)Nc2nc3ccccc3s2)nn1`: the growth was 116% (inactive).
To `O=C(CCCCCCC(=O)Nc1ccccc1)NO` belongs 0.434% (active).
Regarding `O=[N+]([O-])c1ccc(/C(=C/c2ccccc2)[n+]2ccccc2)cc1`, the growth was 126% (inactive).
For `Oc1cccc(-c2nc3sccn3c2-c2ccncn2)c1`, the growth is 111% (inactive).
As to `COc1ccc(/C(=N\N)C(=O)c2ccccc2)cc1` (tested in a mixture with another compound), the growth was 98.1% (inactive).
On to `COc1ccc(C(=O)N/N=C/c2cc(C(F)(F)F)ccc2Cl)cc1`, for which the growth is 95.7% (inactive).
Turning to `OCC1OC2C(NC(=S)N2c2ccccc2)C(O)C1O` (configuration not stated), the growth was 104% (inactive).
To `COc1cc2cc(Oc3ccc(NC(=O)Nc4cccc(C(F)(F)F)c4)cc3)c(C)nc2cc1OC` belongs 25.4% (inactive); to `Cc1c2c[n+](C(C)C)ccc2c(C)c2c1[nH]c1ccccc12`, 18.8% (inactive).
`CC(=O)Nc1ccc(S(=O)(=O)c2ccnc3cc(Cl)ccc23)cc1`: the growth is 100% (inactive).
For the molecule `CS(=O)(=O)c1nccc(-c2c(-c3cccc(OCCN4CCOCC4)c3)nc3sccn23)n1`, the growth is 101% (inactive).
On to `COc1ccc(Cc2cnc(N)nc2N)cc1OC`, for which the growth is 105% (inactive).
With `C=CCN(CC=C)C(=O)[C@H](CC)[C@@H]1CC[C@@H](C)[C@@H]([C@H](C)[C@@H](O)[C@@H](C)C(=O)[C@H](CC)C2O[C@]3(C=CC(=O)[C@]4(CC[C@@](C)([C@H]5CC[C@](O)(CC)[C@H](C)O5)O4)O3)[C@H](C)C[C@@H]2C)O1` (some centres not stated), the growth is 26.5% (inactive).
`O=C1c2c(c(=O)[nH]c3ccccc23)CCN1Cc1ccccc1`: the growth is 111% (inactive).
In the case of `COc1ccccc1-n1c(-c2csc(NC(C)=O)n2)n[nH]c1=S` it was 101% (inactive); in that of `Cc1ccc(NCCN(C)CC(C)O)c2c(=O)c3ccccc3sc12` (configuration not stated), 15.4% (inactive); in that of `CCNCC(=O)Nc1ccc(C(=O)OCC)cc1`, 98.7% (inactive).
To `COC(=O)C1OC1c1cc([N+](=O)[O-])ccc1OC` (configuration not stated) belongs 96.1% (inactive); to `O=C1c2ccccc2C(=O)c2c1ccc1c(=O)n(-c3ccccc3C(F)(F)F)nnc21`, 28.9% (inactive).
For `Nc1ccccc1NC(=O)c1ccc(CCCC(=O)Nc2ccc(C3CC3N)cc2)cc1` (configuration not stated), the growth was 19.5% (inactive).
As for `C=CCn1c(SCC(=O)Nc2ccc(C(=O)/C=C/c3ccc(OC)cc3)cc2)nnc1-c1ccc(OC)c(OC)c1`, the growth is 94.6% (inactive).
For `CN1C(C(=O)Nc2ccccn2)=C(O)c2sc(Cl)cc2S1(=O)=O`, the growth was 95.1% (inactive).
With `CC1/C=C/C=C/C=C/C=C/C=C/C=C/C=C/C(O[C@@H]2O[C@H](C)[C@H](O)[C@@H](O)[C@@H]2N)CC(O)C(C(=O)O)C(O)CC(=O)CC(O)CC(O)CC(O)CC(=O)CCCC(=O)CC(=O)OC1C(C)CC(C)C(O)CC(=O)c1ccc(N)cc1` (some centres not stated), the growth was -98.1% (active).
For `CCN(CC)CC(=O)N(CC)c1ccc(C)c(Cl)c1`, the growth is 102% (inactive).
Turning to `NC(CSC(c1ccccc1)(c1ccccc1)c1cccc2ccccc12)C(=O)O` (configuration not stated), the growth is 103% (inactive).
To `O=C(CCn1cnc2c(cc(-c3ccccc3)n2-c2ccccc2)c1=O)Nc1ccc(F)cc1` belongs 86.2% (inactive); to `COc1ccc(C(=O)CC(CC(=O)c2ccc(OC)cc2)c2c(C)nn(-c3ccccc3)c2Cl)cc1`, 109% (inactive).
Regarding `CCCN1CN2C(=O)N3CN(CCC)CN4C(=S)N(C1)C2C34` (configuration not stated), the growth is 106% (inactive).
Consider `NC1=NC(c2ccccc2)C2=C(N1)/C(=C/c1ccccc1)CCC2` (configuration not stated), for which the growth is 48.5% (inactive).
In the case of `C[C@]12CC[C@@H]3c4ccc(O)cc4CC[C@H]3[C@@H]1CC[C@@H]2NS(=O)(=O)c1ccc(C(F)(F)F)cc1` it was 60.4% (inactive).
In the case of `OCC1OC(n2cnc3c(NCc4ccco4)ncnc32)C(O)C1O` (configuration not stated) it was 23.7% (inactive); in that of `COc1cc(C2CC(c3cc(Cl)c(C)cc3O)=NN2c2ccc(S(N)(=O)=O)cc2)cc(OC)c1OC` (configuration not stated), -20.6% (active); in that of `N=C1S/C(=C/c2ccc(-c3ccc4c(c3)C(=O)NC4=O)o2)C(=O)N1c1ccc(Br)cc1`, 89% (inactive).
`c1cnc2[nH]cc(-c3nc(-c4ccsc4)cs3)c2c1`: the growth is 115% (inactive).
As for `Clc1nc2ccc(Br)cc2cc1-c1nc2ccccc2[nH]1`, the growth is 108% (inactive).
`Nc1nc(Cl)nc2c1ncn2C1O[C@H](CO)[C@@H](O)[C@@H]1F` (some centres not stated): the growth is 57.3% (inactive).
